Measurements: paper PMC5540273 (PLoS ONE, 2017)

Test system: GSK3B
Conditions: 1 µM; n = 1
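Further: KINOMEscan kinase panel screen.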

SMILES	%Inh [%]
CCCC(=O)Nc1n[nH]c2ncc(-c3cccc4ccccc34)cc12 [SB-642057]	33
O=C1NC(=O)C(c2ccccc2)=C1Nc1cccc(O)c1 [SB-390534]	20
Nc1n[nH]c2nnc(-c3ccccc3)c(-c3ccccc3)c12 [GW554060]	42

Same assay, conditions: concentration: 1 μM, replicates: in singlicate; n = 1

SMILES	%Inh [%]
C[C@@H]1CC[C@H](C(=O)NC2CCCCC2)CN1c1cc(-c2ccc3c(N)n[nH]c3c2)nc(N)n1 [GSK2291363]	17
Cc1nc(N(C)[C@H]2CN(C(=O)CC#N)CC[C@H]2C)c2cc[nH]c2n1	0
Nc1nccc2scc(-c3ccc4c(c3)CCN4C(=O)Cc3ccccc3)c12 [GSK2576924]	2
COc1cc(OC)cc(-c2cc3cnc(N)nc3nc2NC(=O)NC(C)(C)C)c1	0
O=C(Nc1n[nH]c2cc(-c3ccccc3F)ccc12)C1CC1 [SB-733371]	19
CCCNC(=O)Nc1ccc(Oc2ncnc3ccn(C)c23)cc1	21
COc1cc2ncn(-c3cc(OCc4ccncc4Br)c(C(N)=O)s3)c2cc1OC [GW854278]	0
Cc1nn2c(=O)cc(N3CCOCC3)nc2n1Cc1cccc(Cl)c1Cl [GSK2342769]	13
Cc1c(Cn2c(C)nn3c(=O)cc(N4CCO[C@H](C)C4)nc23)cccc1C(F)(F)F [GSK2373690]	6
COc1cc2nccc(Nc3ccc(OCc4ccc(NC(C)=O)cc4)cc3)c2cc1OC.Cl [GW440135]	0
Cc1cccc(-c2nc(Nc3ccc4c(cnn4C)c3)c3ccccc3n2)n1 [GW876731]	0
FC(F)(F)c1ccc(-c2ncn(CCCN3CCOCC3)c2-c2ccncc2)cc1 [SB-217780]	25
OCCCNc1nccc(-c2c(-c3cccc(C(F)(F)F)c3)nn3cc(C(F)(F)F)ccc23)n1 [GW630813]	2
COc1cc(Nc2nccc(N3CCC(NC(=O)C4COc5ccccc5O4)C3)n2)cc(OC)c1OC (stereo not shown) [GSK1379761]	3
CCc1ccc(-c2ccc3c(c2)-c2nn(C)cc2S(=O)(=O)N3C)cc1	0
COc1cc(Nc2nccc(N3CCC(NC(=O)C(C)c4ccc(Cl)cc4)C3)n2)cc(OC)c1OC (stereo not shown) [GSK1379757]	0
CCS(=O)c1ccc(-c2coc3ccc(-c4nnc(C)o4)cc23)cc1 (stereo not shown)	58

SMILES	%Inh [%]
COc1cccc(-n2cnc3c(N)ncnc32)c1 [SKF-97416]	35
COc1cc2ncn(-c3cc(OCc4ccncc4)c(C(N)=O)s3)c2cc1OC [GSK336313]	7
COC(=O)c1c(-c2ccccc2)c2cc(Br)ccc2c(=O)n1Cc1ccc(S(C)(=O)=O)cc1	19
Nc1ncnc2c1ncn2-c1cccc(F)c1 [SKF-97560]	13
Cc1ccc(-c2ccc3c(ccc4sc5c(c43)NC[C@@H](C)N=C5N(C)C)n2)cn1	0
COc1cc2ncn(-c3cc(OCc4ccc(S(C)(=O)=O)cc4)c(C(N)=O)s3)c2cc1OC [GW869979]	0
Cl.NS(=O)(=O)c1cccc(Nc2cc(-c3ccc(F)cc3)n[nH]2)c1 [GW824645]	6
COc1cccc(C2=C(N(C)c3ccccc3)C(=O)NC2=O)c1 [SB-334865]	24
CCn1c(-c2ccoc2)nc2cnccc21 [SB-733887]	22
COc1cc2nccc(Nc3cccc(Oc4ccccc4)c3)c2cc1OC.Cl [GW284543]	0
CCC(=O)c1c(-c2ccccc2)c2cc(Cl)ccc2c(=O)n1Cc1cc(S(C)(=O)=O)n(CC(N)=O)n1	0
CCn1c(-c2nonc2N)nc2ccccc21 [SB-693162/GW549034]	37
CN(C)c1cc(-c2ccc3c(N)n[nH]c3c2)nc(N)n1 [GSK2219329]	5
Cc1ccccc1COc1cc(-n2cnc3cc(Cl)ccc32)sc1C(N)=O [GW813349]	14
Cl.c1ccc(Cn2cnc3cc(Nc4ncnc5ccccc45)ccc32)cc1 [GW272142]	1
Nc1ncnc2c1ncn2-c1cccc2ccccc12 [SKF-97184]	23
COc1ccc(CNC(=O)NC2CCN(c3ccnc(Nc4ccc(F)cc4)n3)C2)cc1 (stereo not shown) [GSK1379706]	1
